Screening data (PubChem)
PfHsp90 yeast 2 = inhibits growth of yeast expressing Plasmodium falciparum Hsp90; AID 504621; hit rate 0.32% among 310,000; S. cerevisiae expressing PfHsp90, BacTiter-Glo ATP, 48 h; yeast lacking PDR1 and PDR3 efflux regulators; inhibition, % at 9.4 µM;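 active = every replicate shows inhibition above about 80%, whatever the replicate mean, limit read from the data; inconclusive = mean inhibition reaches the set limit but some replicate falls short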
tim23-1 inh = growth inhibitors of tim23-1 mutant yeast | inhibition, % at 20 µM | AID 463212 | S. cerevisiae tim23-1 growth, BacTiter-Glo luminescence, 24 h | hit rate 1.3% among 330,000;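 active = growth inhibition of the mutant yeast at or above 50%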;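 also: temperature-sensitive mutant grown at 25 °C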
tim10-1 inh = inhibits growth of tim10-1 mutant yeast. hit rate 2.2% among 330,000. AID 463190. inhibition, % at 20 µM. S. cerevisiae tim10-1 ts strain growth, BacTiter-Glo, 24 h;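 active = inhibition of at least 40%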;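 also: mutant grown at 25 °C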
SKKanGAS inh = SKKanGAS growth inhibition. hit rate 1.3% among 300,000. S. pyogenes SKKanGAS, kanamycin growth, BacTiter-Glo, 6 h. inhibition, % at 7.5 µM;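 active = mean replicate score, as percent of positive control median, at least 50; inconclusive = mean below 50 but one replicate at or above 50; inactive = mean and every replicate below 50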;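 also: strain carries kanamycin resistance gene driven by streptokinase promoter and grows in 40 µg/ml kanamycin; loss of luminescence reflects streptokinase promoter inhibition or plain growth inhibition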
TIM10 inh = growth inhibitors of TIM10 yeast strain; S. cerevisiae TIM10 strain growth, BacTiter-Glo luminescence, 24 h; inhibition, % at 10 µM; hit rate 1.4% among 330,000;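 active = inhibition of 40% or more at the single tested concentration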;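 also: wild-type TIM10 isogenic control strain grown at permissive 25 °C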
tim10-1 conf = confirmation of tim10-1 mutant yeast growth inhibitors; shares compounds with tim10-1 inh; hit rate 56% among 7,400; S. cerevisiae tim10-1 ts strain growth, BacTiter-Glo, 24 h; inhibition, % at 20 µM;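 active = inhibition of yeast growth at or above a set limit in either of two repeat tests at 20 µM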;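 also: tim10-1 mutant grown at permissive 25 °C to find synthetic lethal compounds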
tim10 confirm = TIM10 yeast growth inhibition, confirmed | AID 463215 | inhibition, % at 10 µM | hit rate 63% among 4,600 | S. cerevisiae tim10 strain growth, BacTiter-Glo luminescence, 24 h | shares compounds with TIM10 inh;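 active = inhibition of yeast growth at or above a set limit in either of two replicates at 10 µM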; also: this counterscreen used the strain with wild-type TIM10
Hits are given with their value; - = inactive; ? = inconclusive; . = no result shown. Compounds with a hit are over-represented: about 4.4% of the library has one in this group of screens.

SMILES	PfHsp90 yeast 2	tim23-1 inh	tim10-1 inh	SKKanGAS inh	TIM10 inh	tim10-1 conf	tim10 confirm
Cc1ccc(S(=O)(=O)N(C)c2ccc(OCC(=O)Nc3ccc(C(=O)N(C)C)cc3)cc2)cc1C	-	-	-	.	-	.	.
Nn1cnc2scc(-c3cccs3)c2c1=O	-	-	-	-	-	.	.
COc1cccc(-c2nn3c(-c4ccco4)nnc3s2)c1	-	-	52	-	47	55	-
CCCOC(=O)Nc1ccc(S(=O)(=O)Nc2ncccn2)cc1	-	-	-	-	-	.	.
CCc1ccccc1NC(=S)/N=C(\N)Nc1nc(C)c2cc(C)ccc2n1	-	-	45	-	44	-	-
O=C(c1ccccc1Br)N1N=C(c2ccccc2)CC1c1ccccc1F (stereo not drawn)	-	-	50.5	-	-	48.0	.
C=C(C)COc1ccc(-c2n[nH]c(C)c2-c2ccc(OC)c(OC)c2)c(O)c1	-	-	44	-	41	33	38
Cc1nnnn1/C(=C\c1ccccc1)C(=O)OCC(=O)Nc1cccc(S(=O)(=O)N(C)C)c1	-	-	-	.	-	.	.
CC1=NN(c2ccccc2)C(=O)C1C(=O)C(=O)Nc1ccc(F)cc1 (stereo not drawn)	-	-	-	-	-	.	.
O=C1NCCc2c1[nH]c1c(Cl)ccc(Cl)c21	-	-	42.5	-	-	35.8	.
Cc1cccc(/C=C(\C(=O)O)c2ccc(S(=O)(=O)N3CCCC3)s2)c1	-	-	-	.	-	.	.
CCOC(=O)C1CCN(C(=O)c2sc3nc(-c4ccc(F)cc4)cn3c2C)CC1	-	-	74.2	-	78.1	73.8	69.2
Clc1ccc(Nc2nc(C3CC3)cs2)cc1	-	-	54	-	43	49	-
Cc1ccccc1NC1=C/C(=N\S(=O)(=O)c2cccs2)c2ccccc2C1=O	-	-	82	90	67	77	54
O=C(c1ccc(O)cc1)c1ccc(Cl)cc1	-	-	-	-	-	-	.
COc1ccc(N2CCN(C(=O)c3ccc4nc(N5CCCCC5)sc4c3)CC2)cc1	-	-	44	-	40	34	33
C/C(=N/NC(=O)c1ccc2c(c1)OCO2)c1ccc(NC(=O)c2ccc(F)cc2)cc1	-	-	-	.	-	.	.
CC(C)N1C(=O)C(Cc2nc3ccccc3c(=O)n2-c2ccccc2)c2ccccc21 (stereo not drawn)	-	-	-	-	-	.	.
O=C(CCNC(=O)c1ccco1)NC(Cc1c[nH]c2ccccc12)C(=O)O (stereo not drawn)	-	-	-	.	-	.	.
S=c1[nH]nc(Nc2ccc(Cl)cc2)s1	-	-	40.4	-	-	34.2	.
CN1C(=O)c2ccccc2Sc2ccc(NC(=O)N3CCCC3)cc21	-	-	-	-	-	.	.
CC(=O)c1cnc(Nc2cccc(C)c2)s1	-	-	-	-	-	.	.
CNC[C@@H]1Oc2ccc(NC(=O)Nc3cccc4ccccc34)cc2C(=O)N([C@@H](C)CO)C[C@@H]1C	.	-	-	.	-	.	.
CCCCNc1c(-c2ccc(OC)c(SC(C)CC)c2)nc2ccc(Cl)cn12 (stereo not drawn)	-	-	-	.	-	.	.
O=C(COc1ccccc1F)Nc1ccc(S(=O)(=O)N2CCCC2)cc1	-	-	50	.	44	-	33
SMILES	PfHsp90 yeast 2	tim23-1 inh	tim10-1 inh	SKKanGAS inh	TIM10 inh	tim10-1 conf	tim10 confirm
O=C(CCCN1C(=O)/C(=C\c2ccccc2)SC1=S)Nc1cccc(C(=O)O)c1	-	-	-	-	-	.	.
C/C(=N\NC(=O)c1cc(-c2cccs2)nc2ccccc12)c1ccccn1	-	-	67	90	-	48	.
O=C(N/N=C\c1ccc(O)c([N+](=O)[O-])c1)C1COc2ccccc2O1 (stereo not drawn)	-	-	-	-	-	.	.
Cc1ccc(NC(=O)CN(c2ccc(Cl)cc2)S(=O)(=O)c2cc([N+](=O)[O-])ccc2Cl)c(C)c1	-	-	44.5	-	-	-	.
Cc1ncc(CO)c(/C=N/NC(=S)Nc2ccc(Cl)c(Cl)c2)c1O	-	-	51	66	92	33	38
Cc1ccc(NC(=O)c2sc(N)nc2-c2ccccc2)cc1C	-	-	48.6	-	-	37.0	.
COc1ccccc1-c1cc(C(F)(F)F)nc(S(=O)(=O)CCCC(=O)N2CCCCC2C)n1 (stereo not drawn)	-	-	42	-	41	-	-
COc1cccc(OC)c1-c1nn2c(-c3ccco3)nnc2s1	-	-	45	-	-	31	.
Cc1noc(C)c1CSCc1ccc(Cl)cc1	-	-	-	-	-	.	.
O=P(c1ccccc1)(c1ccccc1)N(c1ccccc1)c1ccccc1	-	-	-	-	-	.	.
CCOC(=O)/C=C/C(=O)Nc1nccs1	-	-	42.6	-	-	39.6	.
Clc1cccc(/C=N\Nc2nccs2)c1	-	-	47.6	-	-	-	.
Cc1nc2ccc(Nc3nc4cc(S(=O)(=O)N5CCOCC5)ccc4o3)cc2s1	-	-	45	-	-	34	.
C=CCn1c(C)cc(C(=O)COC(=O)c2cncc(Br)c2)c1C	-	-	-	.	-	.	.
CN(C)CCCN(C(=O)c1ccc(S(=O)(=O)N2CCc3ccccc32)cc1)c1nc2ccc(F)cc2s1	-	-	-	-	-	-	.
O=C1NC(=O)/C(=C\c2ccccc2OCc2ccccc2)S1	-	-	45	?	43	33	-
CCN1CCN(c2c(Cl)cccc2NC(=O)c2ccc3c(c2)OCCO3)CC1	.	-	-	-	-	.	.
CCN(CC)CCCN(C(=O)c1ccco1)c1nc(-c2ccc(Cl)cc2)cs1	-	-	41	-	-	-	.
Nc1nc(SCc2ccc(Cl)cc2Cl)ns1	.	-	-	-	-	.	.
Cc1ccc2nc(N3CCN(Cc4nnnn4Cc4ccccc4)CC3)c(C#N)cc2c1	-	-	58	-	51	54	-
Cc1ccc(/C=N/NC(=O)NC2CCCCC2)o1	-	-	-	-	-	.	.
CCCOc1ccc(C(=O)C(CN2CCOCC2)c2ccccc2)cc1 (stereo not drawn)	-	-	45.9	-	50.2	46.4	-
CCOC(=O)c1c(N)sc(C(O)(C(F)(F)F)C(F)(F)F)c1-c1ccc(F)cc1	-	-	43.0	-	41.2	-	-
NC(=O)c1ccsc1NC(=O)c1ccc2c(c1)CCCC2	-	-	46	-	56	-	37
NS(=O)(=O)c1ccc(CCNC(=O)c2ccc(NC3=NC4CS(=O)(=O)CC4S3)cc2)cc1 (stereo not drawn)	-	-	-	-	-	.	.
CCSc1nc2ccccc2n1C(=O)/C=C\c1ccc(OC)c(OC)c1	-	-	65	-	52	56	-
CN(C)S(=O)(=O)c1cccc(-c2cn3cc(Cl)ccc3n2)c1	-	-	45	-	-	34	.
Nc1c(C(=O)NCc2ccc3c(c2)OCO3)c2nc3ccccc3nc2n1CCCN1CCOCC1	-	-	43.7	-	-	-	.
CCc1ccc(OC(=O)c2cccnc2)cc1	-	-	-	-	-	.	.
